# The whole screen tested about 5,500 compounds, of which about 2,000 (36%) were called active. Roughly 18% stayed inconclusive and do not appear here. The list shows a part of the results. Values without a mark were called inactive. No stated cut-off is given here; in the data, active means normalized growth mostly below about 0.91 (no sharp cut-off); inconclusive means no clear call, values can overlap the other calls; inactive means mostly above about 0.92.
# Assay: chemical genetic growth profiling, strain panel (AID 1159580);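 further: tested at 20 µM; growth read once vehicle control cultures reached saturation at 30 °C; 1 = growth at the plate median or of vehicle wells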
# Conditions: S. cerevisiae deletion strains, growth OD
# [1] = locus YMR307W, strain GAS1, stronger effect = lower value
structure (smiles),measurement,setting,value
Nc1nc2ccc(Cl)cc2c2nc(-c3ccco3)nn12,normalized growth,"locus YAL040C, strain CLN3, stronger effect = lower value",0.734 (active)
same,normalized growth,"locus YCL061C, strain MRC1 (second series), stronger effect = lower value",0.988
same,normalized growth,"locus YDR363W, strain ESC2, stronger effect = lower value",0.926
same,normalized growth,"locus YER002W, strain NOP16, stronger effect = lower value",0.74 (active)
same,normalized growth,[1],0.969
same,normalized growth,"locus YNL128W, strain TEP1, stronger effect = lower value",0.632 (active)
same,normalized growth,"locus YNL175C, strain NOP13, stronger effect = lower value",0.664 (active)
same,normalized growth,"locus YNL197C, strain WHI3, stronger effect = lower value",0.81 (active)
same,normalized growth,"locus YNL224C, strain SQS1, stronger effect = lower value",0.729 (active)
same,normalized growth,"locus YOR083W, strain WHI5 (second series), stronger effect = lower value",0.473 (active)
same,normalized growth,"locus YPL055C, strain LGE1, stronger effect = lower value",0.909
CC(=O)O[C@@](C)(CCC=C(C)C)C1CC=C(C)CC1 (stereo partly specified),normalized growth,"locus YAL013W, strain DEP1, stronger effect = lower value",1.02
same,normalized growth,"locus YAL021C, strain ccr4, stronger effect = lower value",1.01
same,normalized growth,"locus YAL026C, strain drs2, stronger effect = lower value",0.989
same,normalized growth,"locus YAL030W, strain snc1, stronger effect = lower value",0.987
same,normalized growth,"locus YBL061C, strain skt5, stronger effect = lower value",0.979
same,normalized growth,"locus YBR009C, strain hhf1, stronger effect = lower value",1.01
same,normalized growth,"locus YBR021W, strain FUR4, stronger effect = lower value",1.03
same,normalized growth,"locus YBR023C, strain chs3, stronger effect = lower value",0.986
same,normalized growth,"locus YBR171W, strain sec66, stronger effect = lower value",0.981
same,normalized growth,"locus YBR229C, strain ROT2, stronger effect = lower value",1.02
same,normalized growth,"locus YBR231C, strain swc5, stronger effect = lower value",0.996
same,normalized growth,"locus YBR279W, strain paf1, stronger effect = lower value",0.987
same,normalized growth,"locus YCL011C, strain gbp2, stronger effect = lower value",0.983
same,normalized growth,"locus YCL016C, strain dcc1, stronger effect = lower value",0.996
same,normalized growth,"locus YCL029C, strain bik1, stronger effect = lower value",0.992
same,normalized growth,"locus YCL069W, strain vba3, stronger effect = lower value",0.983
same,normalized growth,"locus YCR088W, strain abp1, stronger effect = lower value",0.983
same,normalized growth,"locus YDL005C, strain med2, stronger effect = lower value",0.978
same,normalized growth,"locus YDL035C, strain GPR1, stronger effect = lower value",1.01
same,normalized growth,"locus YDL040C, strain nat1, stronger effect = lower value",0.988
same,normalized growth,"locus YDL074C, strain BRE1, stronger effect = lower value",1.03
same,normalized growth,"locus YDL101C, strain DUN1, stronger effect = lower value",1.03
same,normalized growth,"locus YDL185W, strain tfp1, stronger effect = lower value",0.988
same,normalized growth,"locus YDL192W, strain arf1, stronger effect = lower value",1
same,normalized growth,"locus YDR001C, strain nth1, stronger effect = lower value",0.991
same,normalized growth,"locus YDR069C, strain doa4, stronger effect = lower value",0.966
same,normalized growth,"locus YDR101C, strain arx1, stronger effect = lower value",0.97
same,normalized growth,"locus YDR137W, strain rgp1, stronger effect = lower value",0.976
same,normalized growth,"locus YDR159W, strain sac3, stronger effect = lower value",0.982
same,normalized growth,"locus YDR162C, strain NBP2, stronger effect = lower value",1.05
same,normalized growth,"locus YDR195W, strain ref2",0.982
same,normalized growth,"locus YDR297W, strain sur2, stronger effect = lower value",0.974
same,normalized growth,"locus YDR318W, strain mcm21, stronger effect = lower value",0.997
same,normalized growth,"locus YDR334W, strain swr1, stronger effect = lower value",0.985
same,normalized growth,"locus YDR335W, strain msn5, stronger effect = lower value",0.986
same,normalized growth,"locus YDR388W, stronger effect = lower value",0.994
same,normalized growth,"locus YDR392W, strain spt3, stronger effect = lower value",0.973
same,normalized growth,"locus YDR502C, strain sam2, stronger effect = lower value",0.978
same,normalized growth,"locus YEL003W, strain gim4, stronger effect = lower value",0.993
same,normalized growth,"locus YEL037C, strain rad23, stronger effect = lower value",0.991
same,normalized growth,"locus YEL061C, strain CIN8 (second series), stronger effect = lower value",0.978
same,normalized growth,"locus YEL061C, strain CIN8, stronger effect = lower value",1.02
same,normalized growth,"locus YER015W, strain faa2, stronger effect = lower value",0.994
same,normalized growth,"locus YER016W, strain bim1, stronger effect = lower value",0.992
same,normalized growth,"locus YER110C, stronger effect = lower value",0.985
same,normalized growth,"locus YER111C, strain swi4, stronger effect = lower value",0.981
same,normalized growth,"locus YER155C, strain BEM2 (second series), stronger effect = lower value",1.01
same,normalized growth,"locus YER155C, strain BEM2, stronger effect = lower value",1.02
same,normalized growth,"locus YER167W, strain BCK2, stronger effect = lower value",1
same,normalized growth,"locus YFR010W, strain ubp6, stronger effect = lower value",0.973
same,normalized growth,"locus YGL078C, strain dbp3, stronger effect = lower value",0.995
same,normalized growth,"locus YGL086W, strain mad1, stronger effect = lower value",0.991
same,normalized growth,"locus YGL167C, strain pmr1, stronger effect = lower value",0.991
same,normalized growth,"locus YGL173C, strain kem1, stronger effect = lower value",0.984
same,normalized growth,"locus YGL227W, strain vid30, stronger effect = lower value",0.986
same,normalized growth,"locus YGL240W, strain doc1, stronger effect = lower value",0.992
same,normalized growth,"locus YGL248W, strain PDE1, stronger effect = lower value",1.05
same,normalized growth,"locus YGL253W, strain hxk2, stronger effect = lower value",0.987
same,normalized growth,"locus YGR078C, strain PAC10, stronger effect = lower value",1.05
same,normalized growth,"locus YGR135W, strain pre9, stronger effect = lower value",1.02
same,normalized growth,"locus YGR229C, strain SMI1, stronger effect = lower value",0.998
same,normalized growth,"locus YGR252W, strain gcn5, stronger effect = lower value",1.01
same,normalized growth,"locus YHR013C, strain ard1, stronger effect = lower value",1
same,normalized growth,"locus YHR027C, strain rpn1, stronger effect = lower value",0.983
same,normalized growth,"locus YHR030C, strain SLT2, stronger effect = lower value",1.02
same,normalized growth,"locus YHR079C, strain IRE1 (second series), stronger effect = lower value",0.985
same,normalized growth,"locus YHR094C, strain hxt1, stronger effect = lower value",1
same,normalized growth,"locus YHR129C, strain ARP1, stronger effect = lower value",1.02
same,normalized growth,"locus YHR142W, strain chs7, stronger effect = lower value",0.999
same,normalized growth,"locus YHR200W, strain rpn10, stronger effect = lower value",0.992
same,normalized growth,"locus YIL066C, strain RNR3, stronger effect = lower value",1.04
same,normalized growth,"locus YIL073C, strain SPO22, stronger effect = lower value",1
same,normalized growth,"locus YIL125W, strain kgd1, stronger effect = lower value",1
same,normalized growth,"locus YIR030C, strain dcg1, stronger effect = lower value",0.992
same,normalized growth,"locus YJL092W, strain hpr5, stronger effect = lower value",0.988
same,normalized growth,"locus YJL095W, strain BCK1 (second series), stronger effect = lower value",0.998
same,normalized growth,"locus YJL095W, strain BCK1, stronger effect = lower value",1.06
same,normalized growth,"locus YJL115W, strain asf1, stronger effect = lower value",0.989
same,normalized growth,"locus YJL129C, strain trk1, stronger effect = lower value",0.981
same,normalized growth,"locus YJL134W, strain LCB3, stronger effect = lower value",1.01
same,normalized growth,"locus YJL154C, strain vps35, stronger effect = lower value",0.984
same,normalized growth,"locus YJL164C, strain tpk1, stronger effect = lower value",0.994
same,normalized growth,"locus YJL166W, strain qcr8, stronger effect = lower value",0.983
same,normalized growth,"locus YJL168C, strain set2, stronger effect = lower value",0.999
same,normalized growth,"locus YJL187C, strain SWE1 (second series), stronger effect = lower value",1.04
same,normalized growth,"locus YJL187C, strain SWE1, stronger effect = lower value",0.991
same,normalized growth,"locus YJR043C, strain POL32, stronger effect = lower value",1.04
same,normalized growth,"locus YKL009W, strain mrt4, stronger effect = lower value",0.962
same,normalized growth,"locus YKL068W, stronger effect = lower value",0.997
same,normalized growth,"locus YKL085W, strain MDH1 (second series), stronger effect = lower value",0.994
same,normalized growth,"locus YKL085W, strain MDH1, stronger effect = lower value",0.994
same,normalized growth,"locus YKL160W, strain elf1, stronger effect = lower value",0.993
same,normalized growth,"locus YKL190W, strain CNB1, stronger effect = lower value",1.01
same,normalized growth,"locus YKR001C, strain vps1, stronger effect = lower value",0.987
same,normalized growth,"locus YKR026C, strain gcn3, stronger effect = lower value",0.99
same,normalized growth,"locus YKR091W, strain srl3, stronger effect = lower value",0.982
same,normalized growth,"locus YLL001W, strain dnm1, stronger effect = lower value",0.993
same,normalized growth,"locus YLL026W, stronger effect = lower value",0.985
same,normalized growth,"locus YLL041C, strain sdh2, stronger effect = lower value",1.01
same,normalized growth,"locus YLR027C, strain aat2, stronger effect = lower value",0.985
same,normalized growth,"locus YLR039C, strain RIC1, stronger effect = lower value",1.05
same,normalized growth,"locus YLR058C, strain SHM2, stronger effect = lower value",1.04
same,normalized growth,"locus YLR102C, strain apc9, stronger effect = lower value",0.986
same,normalized growth,"locus YLR221C, strain rsa3, stronger effect = lower value",0.972
same,normalized growth,"locus YLR258W, strain gsy2, stronger effect = lower value",1.01
same,normalized growth,"locus YLR262C, strain YPT6 (second series), stronger effect = lower value",0.959
same,normalized growth,"locus YLR262C, strain YPT6, stronger effect = lower value",1.04
same,normalized growth,"locus YLR268W, strain sec22, stronger effect = lower value",1
same,normalized growth,"locus YLR320W, strain mms22, stronger effect = lower value",0.975
same,normalized growth,"locus YLR330W, strain CHS5, stronger effect = lower value",1.03
same,normalized growth,"locus YLR342W, strain FKS1 (second series), stronger effect = lower value",1.09
same,normalized growth,"locus YLR342W, strain FKS1, stronger effect = lower value",0.974
same,normalized growth,"locus YLR357W, strain rsc2, stronger effect = lower value",0.951
same,normalized growth,"locus YLR370C, strain arc18, stronger effect = lower value",0.983
same,normalized growth,"locus YLR371W, strain rom2, stronger effect = lower value",0.997
same,normalized growth,"locus YLR384C, strain iki3, stronger effect = lower value",0.973
same,normalized growth,"locus YLR418C, strain cdc73, stronger effect = lower value",0.988
same,normalized growth,"locus YML016C, strain PPZ1, stronger effect = lower value",1.02
same,normalized growth,"locus YML032C, strain rad52, stronger effect = lower value",1.01
same,normalized growth,"locus YML120C, strain ndi1, stronger effect = lower value",0.985
same,normalized growth,"locus YML124C, strain tub3, stronger effect = lower value",0.992
same,normalized growth,"locus YMR058W, strain fet3, stronger effect = lower value",0.995
same,normalized growth,"locus YMR078C, strain ctf18, stronger effect = lower value",0.971
same,normalized growth,"locus YMR125W, strain sto1, stronger effect = lower value",0.983
same,normalized growth,"locus YMR129W, stronger effect = lower value",1
same,normalized growth,"locus YMR205C, strain PFK2, stronger effect = lower value",0.988
same,normalized growth,"locus YMR223W, strain ubp8, stronger effect = lower value",1.04
same,normalized growth,"locus YMR231W, strain pep5, stronger effect = lower value",0.994
same,normalized growth,"locus YMR263W, strain SAP30, stronger effect = lower value",1.04
same,normalized growth,[1],1.11
same,normalized growth,"locus YNL067W, strain RPL9B, stronger effect = lower value",1.04
same,normalized growth,"locus YNL071W, strain lat1, stronger effect = lower value",0.99
same,normalized growth,"locus YNL153C, strain GIM3, stronger effect = lower value",1.04
same,normalized growth,"locus YNL209W, strain ssb2, stronger effect = lower value",0.984
same,normalized growth,"locus YNL233W, strain BNI4, stronger effect = lower value",1.04
same,normalized growth,"locus YNL248C, strain rpa49, stronger effect = lower value",0.975
same,normalized growth,"locus YNL250W, strain rad50, stronger effect = lower value",1.01
same,normalized growth,"locus YNL271C, strain bni1, stronger effect = lower value",0.998
same,normalized growth,"locus YNL298W, strain CLA4, stronger effect = lower value",0.996
same,normalized growth,"locus YNL307C, strain MCK1, stronger effect = lower value",0.996
same,normalized growth,"locus YNL322C, strain KRE1 (second series), stronger effect = lower value",0.99
same,normalized growth,"locus YNR049C, strain mso1, stronger effect = lower value",1
same,normalized growth,"locus YNR052C, strain pop2, stronger effect = lower value",0.995
same,normalized growth,"locus YOL006C, strain TOP1, stronger effect = lower value",1.14
same,normalized growth,"locus YOL012C, strain htz1",0.898
same,normalized growth,"locus YOL147C, strain pex11, stronger effect = lower value",0.984
same,normalized growth,"locus YOR001W, strain rrp6, stronger effect = lower value",0.973
same,normalized growth,"locus YOR061W, strain CKA2, stronger effect = lower value",1.03
same,normalized growth,"locus YOR069W, strain VPS5, stronger effect = lower value",1.01
same,normalized growth,"locus YOR070C, strain gyp1, stronger effect = lower value",0.982
same,normalized growth,"locus YOR080W, strain dia2, stronger effect = lower value",0.991
same,normalized growth,"locus YOR083W, strain WHI5, stronger effect = lower value",0.999
same,normalized growth,"locus YOR106W, strain vam3, stronger effect = lower value",0.975
same,normalized growth,"locus YOR136W, strain idh2, stronger effect = lower value",0.988
same,normalized growth,"locus YOR144C, strain elg1, stronger effect = lower value",0.983
same,normalized growth,"locus YOR184W, strain ser1, stronger effect = lower value",0.962
same,normalized growth,"locus YOR265W, strain rbl2, stronger effect = lower value",1
same,normalized growth,"locus YOR270C, strain vph1, stronger effect = lower value",0.915
same,normalized growth,"locus YOR290C, strain snf2, stronger effect = lower value",0.989
same,normalized growth,"locus YOR316C, strain cot1, stronger effect = lower value",1.01
same,normalized growth,"locus YPL051W, strain arl3, stronger effect = lower value",1.01
same,normalized growth,"locus YPL078C, strain atp4, stronger effect = lower value",1.02
same,normalized growth,"locus YPL106C, strain sse1, stronger effect = lower value",1
same,normalized growth,"locus YPL240C, strain hsp82, stronger effect = lower value",0.974
same,normalized growth,"locus YPL241C, strain CIN2, stronger effect = lower value",1.01
same,normalized growth,"locus YPR119W, strain clb2, stronger effect = lower value",0.997
same,normalized growth,"locus YPR141C, strain kar3, stronger effect = lower value",0.997
same,normalized growth,"locus YPR163C, strain tif3, stronger effect = lower value",1
same,normalized growth,"locus YPR167C, strain met16, stronger effect = lower value",1
same,normalized growth,"strain wtn01, stronger effect = lower value",0.987

# From PubChem BioAssay AID1159580 (chemical genetic matrix, 2015)
